Laboratory results as given in PubChem BioAssay AID624288 (National Center for Advancing Translational Sciences (NCATS), 2012).
Out of some 340,000 compounds screened, about 1,400 (0.41%) were called active. About 4% were inconclusive and are not listed. Calls come from the whole dose curve; cell line not stated here. Shown is part of a subset that was picked to be rich in actives.

Test: qHTS for Antagonists of gsp, the Etiologic Mutation Responsible for Fibrous Dysplasia/McCune-Albright Syndrome: qHTS; note: nearly all actives have a fitted effect of over 65% in size
Settings: gsp-mutant cells, cAMP HTRF, 30 min; series mostly up to 76.9 µM; activity change, negative = inhibition: at the top concentration
Excerpt: McCune-Albright syndrome (MAS) is a rare disease caused by somatic mutations in Gsgsp), a widely expressed protein central in signal transduction from G-coupled protein receptors (GPCRs). The disease symptoms are diverse, owing to the fact that the patients are mosaics with varying degrees of tissue involvement. Greater than 90% of the mutations in Gs in MAS occur at the R201 position and are equally divided between R201H and R201C. The R201 residue is central in the intrinsic GTPase activity of Gs and the H and C mutations lead to loss of, or impairment of, the GTPase activity. The intrinsic GTPase activity is necessary to terminate the interaction between Gs and adenylate cyclase, and to terminate the cAMP-mediated signaling of the given GPCR pathway. Thus, these activating mutations lead to ligand-independent activation of GPCR pathways. The tissue phenotype is determined by the role of Gs in the function of a given cell, and excess Gs/cAMP signaling in that cell. For example, pituitary somatotrophs overproduce growth hormone in a growth hormone releasing hormone-independent fashion, and gigantism/acromegaly ensues. Skeletal stem cells in the bone marrow behave as if they are under constant parathyroid hormone stimulation and fail to differentiate into osteoblasts and osteocytes, and proliferate as immature osteogenic cells and lead to the marrow fibrosis of fibrous dysplasia of bone. The goal of this project is to identify molecules with inhibitory activity at gsp mutations that will not only allow for in-depth study of the underlying molecular and cellular pathophysiology, but also serve as compounds from which drugs to treat FD/MAS can be developed NIH Chemical Genomics Center [NCGC] NIH Molecular Libraries Probe Centers Network [MLPCN] MLPCN Grant: IRP-FT-DE-2011-01 Assay Submitter (PI): Michael Collins, NIDCR
1.#Seed 2000 cells/well in 6 ul DMEM 10% FBS, 1% Pen/Strep, 0.5 mg/ml G418 2.#Incubate 16-24 hr at 37C, 5% CO2, 95% humidity 3.#Aspirate leaving 1 ul residual volume 4.#Dispense 5 ul/well DPBS + 1 mM CaCl2, 0.5 mM MgCl2, 0.05% BSA, 0.005% Tween 20 5.#Aspirate leaving 2 ul residual volume 6.#Dispense 23 nl/well compounds in DMSO 7.#Dispense 1 ul/well 300 uM Ro-20174 in DMEM 10% FBS 8.#Incubate 30 min at 37C, 5% CO2, 95% humidity 9.#Dispense 1.5 ul/well HTRF reagent: cAMP-d2 in lysis buffer 10.#Dispense 1.5 ul/well HTRF reagent: anti-cAMP antibody-K in lysis buffer 11.#Incubate 30 min at room temperature 12.#Detect HTRF signal using EnVision plate reader
% is set by controls: 0 for no effect and ±100 for the full control effect; potency is the fitted concentration of half-maximal effect.

Potency, active:
Cc1nn(-c2ccccc2)c(C)c1NC(=O)COc1ccc(Cl)cc1Cl 50.1 µM
CCc1nc(C)cn1S(=O)(=O)c1cc(OC)c(C)cc1C 31.6 µM
COc1ccc(C(=O)OCC(=O)c2ccc(C)c(S(=O)(=O)N3CCOCC3)c2)cc1OC 28.2 µM
Cc1ccc(CS(=O)(=O)c2ncc(Cl)c(C(=O)Nc3nnc(C)s3)n2)cc1 31.6 µM
Cc1nn(Cc2ccc(F)cc2)c(C)c1NC(=O)c1noc2c1CCc1ccccc1-2 35.5 µM
O=C(CC(O)(C(F)(F)F)C(F)(F)F)Nc1ccc(Cl)c(Cl)c1 7.08 µM
COc1cccc(C2c3[nH]c4ccccc4c3CCN2Cc2cccc(C)n2)c1 (configuration not stated) 39.8 µM
O=C(CSc1nnc(C2CC2)n1Cc1ccccc1)Nc1cccnc1Cl 7.94 µM
CCSc1nsc(NC(=O)Nc2cccc(C(C)=O)c2)n1 25.1 µM
Cc1ccc(C)c(N2CCN(C(=O)CCCCCn3c(=S)[nH]c4ccc(N5CCOCC5)cc4c3=O)CC2)c1 28.2 µM

Activity change, negative = inhibition, inactive:
c1ccc(-c2c[nH]c(-c3ccccc3)c2)cc1 -13.3%
Cc1ccc(/C=C2/SC(=S)N(CCC(=O)NCCCN3CCOCC3)C2=O)cc1 3.12%
Cc1ccc(-c2csc(-c3c[nH]c4ccccc34)n2)cc1 -14.8%
CCCCN1CC(COc2ccccc2)Oc2cccc(F)c2S1(=O)=O (configuration not stated) -12.9%
COc1ccc(S(=O)(=O)N2CCc3ccccc32)cc1C(=O)Nc1cc(S(C)(=O)=O)ccc1Cl -27.5%
COc1ccc(CNC(=O)COC(=O)c2ccc(C)c(S(=O)(=O)N3CCOCC3)c2)cc1OC -4.89%
Cn1c2ccccc2c(=O)c2c(=O)n(Cc3ccco3)c(COc3ccccc3)nc21 -3.84%
Cc1ccc(C)c(N2CCN(C(=O)CCc3nc4ccccc4[nH]3)CC2)c1 -22.8%
COc1ccc(Cl)cc1C=CC=Nc1ccc(S(N)(=O)=O)cc1 0.98%
CCOC(=O)[C@H]1[C@H]2COc3ccc(Br)cc3[C@@H]2N2C(=O)CN(C)C(=O)[C@@]12C 0.52%
Cc1ccc(S(=O)(=O)c2cc3c(=O)n4cccc(C)c4nc3n(CCc3ccccc3)c2=N)cc1C 8.56%
CC(=O)OCCC(C)C 9.48%
CCCCCCCCNS(=O)(=O)CCNC1CCCCC1 5.09%
O=C(CCCCCCCC(=O)N1CCCCC1)N1CCCCC1 5.76%
COc1cc(NC(=O)C2=CC(c3ccco3)=NS(=O)(=O)N2C)cc(OC)c1OC -2.3%
O=C(NCc1ccccc1)c1cccc(NC(=O)C2CCCCC2)c1 -0.777%
Cc1nc(N)nc(Cl)c1CCC1OCCO1 9%
COC(=O)Cc1nc2c(N)nc(N)nc2[nH]c1=O -0.61%
O=C(Nc1ccc(Cl)cc1)c1cccc(OC(=S)N2CCOCC2)c1 -15.7%
CCN(CC)CCCN1C(=O)C(=O)/C(=C(/O)c2c(C)nc3ccccn23)C1c1ccc(C)o1 (configuration not stated) 8.42%
Cc1cc(C)c2oc(C(=O)Nc3ccc(S(=O)(=O)Nc4nccc(C)n4)cc3)cc(=O)c2c1 0.826%
O=C(Nc1nncs1)c1cccc(S(=O)(=O)N2CCCCC2)c1 -3.16%
CCOC(=O)c1ccccc1OC(=O)Oc1ccccc1C(=O)OCC -13%
O=C(NCc1ccc2c(c1)OCO2)c1cc(F)c(F)cc1Cl -9.25%
Cc1ccc(Nc2c(O)nc[nH]c2=O)cc1C -0.0318%
CCOC(=O)N(Cc1ccccc1)C1CC1 12.5%
O=C(O)C(CCc1ccccn1)c1ccccc1 (configuration not stated) 1.38%
COc1ccc(OC)c(Cc2cnc3nc(N)nc(N)c3c2C)c1 -2.01%
O=c1c2ccccc2c(-c2ccc(F)cc2)nn1-c1ccc(C(F)(F)F)cc1 -3.36%
Cc1ccc2c(O)c(Cc3ccccc3)c(=O)[nH]c2n1 4.19%
Cc1c(NS(=O)(=O)c2cccc(C(=O)Nc3ccc(SC(F)F)cc3)c2)c(=O)n(-c2ccccc2)n1C -25.1%
Cc1c(CN2CC[C@@H](N3CCN(c4ccccn4)CC3)[C@H](O)C2)[nH]c2ccc(F)cc12 4.63%
Cc1nn(Cc2ccc(F)cc2)c(C)c1NC(=O)c1cccnc1Cl -12.7%
O=C(NCCc1csc(-c2ccccc2)n1)c1ccccc1F -20.8%
CCCCN1CC(COCc2ccccc2)OCCS1(=O)=O (configuration not stated) 12.5%
O=C(O)c1ccccc1/C=N/Nc1ccc(S(=O)(=O)Nc2ccc(Cl)cc2)cc1[N+](=O)[O-] 4.56%
O=C(OCCOc1ccccc1F)c1cc(S(=O)(=O)N2CCOCC2)ccc1F -15.2%
N#CC1(Nc2ccc(-c3ccc(Cl)cc3)cc2)CCCC1 2.59%
COc1cccc(C(=O)Nc2nnc(S(=O)(=O)N3CCCCC3)s2)c1 -14.2%
C=CCn1c(=O)n(C)c2c(=O)n(C)c(=O)n(C)c21 11%
CCn1c(=O)c(C(=O)NCc2ccc3c(c2)OCO3)c(O)c2ccccc21 -3.59%
CC(C)CN1CC(C)C(=O)N(c2ccccc2)C1=S (configuration not stated) 5.08%
